Only some compounds are listed: those with a hit (about 5.3% of all), similar ones and a draw of the others.
FMDV antiviral: foot and mouth disease virus antiviral activity; FMDV antiviral cell-based qHTS; Potency, µM (titrated, usually from 57.9 µM), for the others: top-dose activity change, negative = inhibition, actives largely listed as inhibitors; AID 1159524; 1.2% of 410,000 active; calls by dose curve; tested in HEK293T cells; further: read-out not given here; nearly all actives have a fitted effect of over 45% in size
LASV entry inh: inhibitors of Lassa virus binding or cell entry. Lassa virus pseudotype entry inhibition, cell reporter. AID 540256. 1.2% of 300,000 active. Potency, µM (highest dose often 37.9 µM), for inactives: at the top dose activity change, negative = inhibition, usual class: inhibitors; calls by dose curve; tested in HEK293 cells; further: nearly all actives have a fitted effect of over 50% in size
HCV inhibitor: inhibitors of hepatitis C virus infection. Huh7.5.1 HCVcc-Cre infection, luciferase reporter, 44 h. Potency, µM (titrated, usually from 41.8 µM), for the others: top-dose activity change, negative = inhibition, usual class: inhibitors. 3.4% of 340,000 active; active means well fitted inhibition curve with a large enough effect; inconclusive means small, poorly fitted or top-dose-only effect, or another doubt; inactive means no such curve, though single readings can be large or run the other way
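Antiviral activity was scored by luciferase reporter output from cells infected with HCVcc-Cre (~0.5 moi) in presence of compound, 44 h infection period, cells seeded 1,000/well 4 h prior.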
MARV entry inh: Marburg virus entry inhibition. Marburg virus pseudotyped entry inhibition, cell reporter. 1.8% of 300,000 active. Potency, µM (series often up to 37.8 µM), for inactives: at the top dose activity change, negative = inhibition, most hits filed as inhibitors; calls by dose curve; tested in HEK293 cells
VACV Venus inh: vaccinia inhibition (Venus reporter); Vaccinia virus Venus reporter expression, fluorescence; Potency, µM (top dose mostly 36.5 µM), without a hit: top-dose activity change, negative = inhibition, actives largely listed as inhibitors; 0.46% of 330,000 active; AID 720580; calls by dose curve; tested in A549 cells; further: nearly all actives have a fitted effect of over 30% in size
Vaccinia mCherry: vaccinia inhibition (mCherry reporter); Potency, µM (series often up to 36.5 µM), for inactives: at the top dose activity change, negative = inhibition, usual class: inhibitors; Vaccinia virus mCherry reporter infection, fluorescence; 0.63% of 310,000 active; AID 720579; calls by dose curve; tested in A549 cells; further: nearly all actives have a fitted effect of over 35% in size
Active calls of the source: *; [ ] = dose if it differs, or a comment. On the % scale 0 is the no-effect control and ±100 the full control effect; potency means the concentration at half of the fitted maximal effect.

`Cc1ccc(-n2nc3c(N4CCC(C(=O)NCCc5ccccc5)CC4)nnc(C)c3c2C)cc1` gave FMDV antiviral inconclusive, LASV entry inh -9.4%[46.1 µM], VACV Venus inh 11.2µM* and Vaccinia mCherry 10µM*.
CN(NC(=S)Nc1ccc(OC(F)F)cc1)C(=S)Nc1ccc(OC(F)F)cc1 was read as FMDV antiviral 8.2%, LASV entry inh inconclusive, HCV inhibitor inconclusive, MARV entry inh 7.8%[46.1 µM], VACV Venus inh -2.1% and Vaccinia mCherry inconclusive.
`COCC(=O)O[C@]1(CCN(C)CCCc2nc3ccccc3[nH]2)CCc2cc(F)ccc2[C@@H]1C(C)C` gave FMDV antiviral inconclusive, LASV entry inh 5.17µM*, HCV inhibitor inconclusive, MARV entry inh 7.3µM*, VACV Venus inh inconclusive and Vaccinia mCherry -16.6%.
O=S(=O)(c1ccccc1)[C@@]1(c2ccc(Br)cc2)C[C@@H]2ON=C(c3ccccc3)[C@@H]2C1 was read as FMDV antiviral -27.3%, HCV inhibitor 10µM*, VACV Venus inh -7.5% and Vaccinia mCherry -0.7%.
`O=C(OCC(=O)N1CCc2ccccc21)c1c2c(nc3ccccc13)CCCC2` gave FMDV antiviral -13.5%, LASV entry inh inconclusive, HCV inhibitor 2µM*, MARV entry inh inconclusive, VACV Venus inh inconclusive and Vaccinia mCherry inconclusive.
`CC(C)(C)n1cnc2cc(NCc3ccccc3Cl)ccc21` gave FMDV antiviral 5.7%, LASV entry inh -1.3%[46.1 µM], MARV entry inh 23.1%[46.1 µM], VACV Venus inh -8.6% and Vaccinia mCherry -9.0%.
For COc1cc(NS(=O)(=O)c2ccc3c(c2)CCCN3C(C)=O)cc(OC)c1OC the results were FMDV antiviral 29.5%, LASV entry inh -4.3%[46.1 µM], VACV Venus inh inconclusive and Vaccinia mCherry inconclusive.
Screening CCOc1cccc(-c2c(C(=O)N/N=C(\C)c3ccccn3)nnn2-c2nonc2N)c1 returned FMDV antiviral -9.2% and HCV inhibitor 11.2µM*.
Screening Cc1nn(CC(=O)N2CCN(c3ccccc3F)CC2)c(=O)c2cccn12 returned FMDV antiviral -25.6%, LASV entry inh inconclusive, MARV entry inh -24.7%[46.1 µM], VACV Venus inh -6.9% and Vaccinia mCherry -0.1%.
For COC(=O)c1ccc(-n2c(/C=C/c3cc(OC)c(OC)c(OC)c3)nc3cc(Cl)ccc3c2=O)cc1 the results were FMDV antiviral -25.7%, LASV entry inh -3.5%[46.1 µM], VACV Venus inh -28.5% and Vaccinia mCherry inconclusive.
O=C(CSc1nc(-c2cccc(F)c2)[nH]c1-c1ccccc1)Nc1ccc2c(c1)OCCO2 was read as FMDV antiviral inconclusive, LASV entry inh 10µM*, MARV entry inh inconclusive, VACV Venus inh inconclusive and Vaccinia mCherry inconclusive.
For COc1ccc(/C=N/Nc2nncc3ccccc23)cc1 the results were FMDV antiviral 3.55µM*, LASV entry inh inconclusive, HCV inhibitor inconclusive, MARV entry inh inconclusive, VACV Venus inh -7.1% and Vaccinia mCherry -4.3%.
For CCN1CCN(C(=O)C2CCN(c3nnc(C)c4c(C)n(-c5ccc(C)cc5)nc34)CC2)CC1 the results were FMDV antiviral inconclusive and HCV inhibitor 8.91µM*.
`COC(=O)c1cc(C(=O)N2CCc3ccccc32)cc([N+](=O)[O-])c1` gave FMDV antiviral -17.3% and HCV inhibitor 13.5%.
`COc1ccc(Cl)cc1N(C)C(=O)Cn1cnc2sc(C)c(S(=O)(=O)N3CCN(c4ncccn4)CC3)c2c1=O` gave FMDV antiviral -8.2%, LASV entry inh -9.2%[46.1 µM], MARV entry inh -11.5%[46.1 µM], VACV Venus inh 10.9% and Vaccinia mCherry 13.4%.
`COc1ccc(NC(=O)c2c(NC(=O)C(F)(F)F)sc3c2CCCCC3)cc1` gave FMDV antiviral -12.6%, LASV entry inh 3.16µM*, VACV Venus inh -1.8% and Vaccinia mCherry -12.8%.
Screening COc1ccc(/C=C2\SC(=S)N(CCC(=O)Nc3ccc(O)cc3)C2=O)cc1 returned FMDV antiviral 61.3%, LASV entry inh inconclusive, HCV inhibitor inconclusive, MARV entry inh 12.2%, VACV Venus inh 15.7% and Vaccinia mCherry -15.3%.
Screening CC(=O)c1cccc(NS(=O)(=O)c2cc(-c3onc(C)c3C)ccc2C)c1 returned FMDV antiviral 5.7%, LASV entry inh -19.1%[46.1 µM], VACV Venus inh -18.5% and Vaccinia mCherry inconclusive.
Screening C[C@@H]1[C@H](c2ccccc2)OCCS(=O)(=O)N1Cc1ccc(F)cc1 returned VACV Venus inh -21.8% and Vaccinia mCherry inactive.
O=C(COC(=O)c1c2c(nc3ccccc13)CCCCC2)c1ccc(Cl)s1 was read as FMDV antiviral 8.2%, LASV entry inh 9.6%, HCV inhibitor 10µM*, MARV entry inh 7.1%, VACV Venus inh -14.2% and Vaccinia mCherry -16.6%.
Screening COc1cccc(/C=C2\SC(=O)N(CCC(=O)NC3CCS(=O)(=O)C3)C2=O)c1 (centres undefined) returned FMDV antiviral -5.0% and HCV inhibitor -0.5%.
For COc1ccc(OC)c(C(=O)CC2OC(=O)c3ccccc32)c1 (centres undefined) the results were FMDV antiviral 14.1µM*, LASV entry inh -3.5%, HCV inhibitor 7.8% and MARV entry inh inconclusive.
`CC(C)Cn1c(N)c(C(=O)NCC2CCCO2)c2nc3ccccc3nc21` (centres undefined) gave FMDV antiviral inconclusive, LASV entry inh -26.5%, HCV inhibitor inconclusive, MARV entry inh inconclusive, VACV Venus inh 10µM* and Vaccinia mCherry 10µM*.
`Cc1cccc(OCC(=O)NCCc2nc3ccccc3[nH]2)c1C` gave FMDV antiviral -29.3%, LASV entry inh 0.7%[46.1 µM], MARV entry inh -0.9%[46.1 µM], VACV Venus inh -9.6% and Vaccinia mCherry -10.6%.
`COCCCNC(=O)c1c(N)n(Cc2ccco2)c2nc3ccccc3nc12` gave FMDV antiviral inconclusive and HCV inhibitor -15.8%.
`Cc1c(C=C(C#N)c2ccc([N+](=O)[O-])cc2)c(=O)n(-c2ccccc2)n1C` gave FMDV antiviral -7.2%, LASV entry inh 0.2%, HCV inhibitor -5.2%, MARV entry inh 4.6%, VACV Venus inh -13.6% and Vaccinia mCherry -19.9%.
FC(F)Oc1ccc(NC(=S)NC23CC4CC(CC(C4)C2)C3)cc1 was read as FMDV antiviral inconclusive, LASV entry inh 2.51µM*, HCV inhibitor inconclusive, MARV entry inh -28.8%[46.1 µM], VACV Venus inh -22.4% and Vaccinia mCherry -2.8%.
Screening CC(C)(C)CC(=O)NC1CC(=O)N(c2ccc3c(c2)OCCO3)C1 (centres undefined) returned FMDV antiviral -18.2%, LASV entry inh 5.6%[46.1 µM], VACV Venus inh 7.0% and Vaccinia mCherry 13.9%.
Screening COc1ccc(NC(=O)c2c(NC(=O)CCC(=O)O)sc3c2CCCCC3)cc1 returned FMDV antiviral 8.9% and HCV inhibitor 13.2%.
